Measured values: PubChem BioAssay
Calls of active or inactive are those of the source.

Experiments:
[1] = A549 cell viability effects, profiling panel, calcein-AM fluorescence, 48 h, basal (AID 1162); settings: higher = more signal
[2] = adipocyte viability effects, profiling panel, cell-based, 3T3-L1 adipocytes, calcein-AM fluorescence, 48 h, basal (AID 1163); settings: 3T3-L1 adipocytes viability, higher = more signal
[3] = HepG2 cell viability effects, profiling panel, calcein-AM fluorescence, 48 h, basal (AID 1164); settings: higher = more signal
[4] = MM1S cell viability effects, profiling panel, calcein-AM fluorescence, 48 h, basal (AID 1165); settings: higher = more signal;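 further: viability of MM1S multiple myeloma cells under basal unstimulated conditions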
[5] = basal RPMI8226 viability, no added stimulus, profiling panel, cell-based, calcein-AM fluorescence, 48 h, PK04 Diversity Set (AID 1166); settings: RPMI8226 myeloma viability, higher = more signal;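 further: cells grown under basal conditions without added stimulus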
[6] = basal HepG2 mitochondrial membrane potential changes, profiling panel, cell-based, JC-1 fluorescence, 24 h, 100 nL compound (AID 1167); settings: higher = more signal
[7] = basal 3T3-L1 adipocyte mitochondrial potential changes, profiling panel, cell-based, JC-1 fluorescence, 3T3-L1 adipocytes, 24 h, 100 nL compound (AID 1168); settings: JC-1 mitochondrial fluorescence, higher = more signal, called active from +8 up or from −8 down
[8] = basal RPMI8226 mitochondrial membrane potential changes, profiling panel, cell-based, JC-1 fluorescence, 24 h, 100 nL compound (AID 1169); settings: RPMI8226 myeloma, JC-1 mitochondrial potential fluorescence, higher = more signal
[9] = basal MM1S mitochondrial membrane potential changes, profiling panel, cell-based, JC-1 fluorescence, 24 h, 100 nL compound (AID 1170); settings: higher = more signal
[10] = A549 lung cancer cell viability effects, profiling panel, resazurin fluorescence, 24 h, PK04 Diversity Set (AID 1171); settings: higher = more signal, called active from +8 up or from −8 down
Further: test concentration not given here.

SMILES | z-score [1] | z-score [2] | z-score [3] | z-score [4] | z-score [5] | z-score [6] | z-score [7] | z-score [8] | z-score [9] | z-score [10]
C=C(/C(=C/C[C@@H](OC(C)=O)c1ccc(OCCO)cc1)c1cnc2ccccc2c1)C(C)C | 2.72 | 1.39 | 1.25 | -0.924 | 0.559 | 2.07 | -1.27 (inactive) | -0.139 | -1.17 | 0.685 (inactive)
COC(=O)[C@@]1(Cc2ccc(OC)cc2)[C@H]2c3cc(C(=O)N4CCCC4)n(Cc4ccc(OC)c(OC)c4)c3C[C@H]2CN1C(=O)c1ccccc1 | -0.25 | 0.525 | -1.05 | -0.128 | -0.808 | 4 | 0.0331 (inactive) | -0.16 | -0.602 | 1.21 (inactive)
O=C1C2C=CC(C(O)c3c(F)cccc3Cl)N(Nc3ccccc3)C2C(=O)N1c1ccccc1 (stereo not given) | 1.14 | -1.4 | 0.309 | -0.474 | 0.474 | -1.41 | 0.455 (inactive) | -0.235 | -0.488 | -0.0768 (inactive)
COc1ccc(C(O)C2C=CC3C(=O)N(c4ccccc4)C(=O)C3N2Nc2ccccc2F)cc1OCc1ccccc1 (stereo not given) | -0.0678 | -1.77 | -0.561 | 0.0664 | -0.43 | -1.51 | -0.838 (inactive) | -0.75 | -0.909 | -0.179 (inactive)
COCCOC(=O)N1C(=O)[C@@]2(c3cc(C#Cc4ccc(OC)cc4)ccc31)[C@H](c1ccc(O)cc1)N1[C@H](c3ccccc3)[C@H](c3ccccc3)OC(=O)[C@H]1[C@@H]2C(=O)NC[C@H](O)c1ccccc1 | -0.828 | 1.44 | -0.55 | -1 | -2.16 | -1.99 | 2.46 (inactive) | -0.653 | -0.524 | 0.123 (inactive)
CN(C)C(=O)[C@@]1(Cc2ccccc2)N=C(c2ccc(OCCCO)cc2)O[C@H]1c1ccccc1N=[N+]=[N-] | -1.45 | 1.22 | -1.84 | -2.53 | -3.91 | 1.48 | 1.17 (inactive) | -0.981 | -2.53 | -1.63 (inactive)
C=CCNC(=O)[C@@H]1[C@H]2C(=O)O[C@H](c3ccccc3)[C@H](c3ccccc3)N2[C@H](c2ccccc2OCCO)[C@@]12C(=O)N(C(=O)OCCOC)c1ccc(C#CCNC(N)=O)cc12 | 0.843 | 0.595 | 0.886 | 0.765 | 0.425 | 0.766 | 0.586 (inactive) | 0.159 | -0.341 | -0.768 (inactive)
C[C@]1(C(=O)NC2CC2)c2ccccc2C(=O)N(Cc2cc(C(F)(F)F)cc(C(F)(F)F)c2)[C@H]1c1ccc(CO)cc1 | 1.34 | 0.254 | 1.44 | 0.274 | 0.56 | 2.04 | -0.0278 (inactive) | -0.105 | -0.262 | 0.89 (inactive)
CCCC[C@@H]1C[C@H]1[C@@H](NC(=O)c1ccco1)c1ccc(Cl)cc1 | -2.3 | -0.679 | -0.746 | -1.95 | -2.24 | 2.38 | -0.732 (inactive) | -0.318 | -1.37 | 0.473 (inactive)
C#CCN(CC=C(C)C)[C@H](CO)c1ccccc1 | -0.589 | 1.37 | -0.7 | 0.0539 | -1.2 | -1.16 | 0.27 (inactive) | -0.383 | 0.471 | -0.665 (inactive)
CC(C)(C)OC(=O)CC[C@]1(C(=O)NCC(O)CO)COC(c2ccc(OCCCO)cc2)=N1 (stereo not given in full) | 0.208 | -0.388 | -0.665 | -1.01 | 0.418 | -0.76 | 0.176 (inactive) | 0.527 | -0.23 | 0.706 (inactive)
CCCCC(=C=CC[C@@H](O)c1ccccc1OCCO)CCO | 0.499 | 0.337 | 0.595 | -0.0292 | 0.181 | 0.251 | -0.321 (inactive) | 0.11 | 0.502 | 0.245 (inactive)
CCOC(=O)C=Cc1cc([N+](=O)[O-])ccc1O | -0.563 | 1.39 | -1.27 | 0.112 | -2.29 | -1.91 | 0.428 (inactive) | -0.403 | -0.889 | 0.384 (inactive)
O=C1NC(=O)C2C1C=CC(C(O)C(c1ccccc1)c1ccccc1)N2Nc1ccc(Cl)cc1Cl (stereo not given) | -2.92 | 0.205 | -2.7 | -3.71 | -4.14 | -3.99 | -0.283 (inactive) | -0.925 | -0.133 | -1.18 (inactive)
Cc1ccc(S[C@]2(C(=O)NCCN3CCOCC3)CC(=O)N(Cc3ccccc3)[C@@H]2c2ccc(CO)cc2I)cc1 | -0.242 | 1.1 | -0.705 | -2.08 | -2.5 | 0.119 | -0.688 (inactive) | -0.383 | -2.44 | 0.394 (inactive)
O=C(NCc1ccc(F)cc1)[C@H]1C[C@H]2C(=O)N[C@@H](Cc3ccccc3)C(=O)N2[C@H]1c1ccc(O)cc1 | 0.0416 | 0.17 | 0.0329 | -0.973 | -0.27 | 1.11 | 0.672 (inactive) | 0.736 | 0.453 | 0.278 (inactive)

SMILES | z-score [1] | z-score [2] | z-score [3] | z-score [4] | z-score [5] | z-score [6] | z-score [7] | z-score [8] | z-score [9] | z-score [10]
COCCOC(=O)N1C(=O)[C@@]2(c3cc(C#CC4=CCCCC4)ccc31)[C@H](C(=O)N1CCc3cc(OC)c(OC)cc3C1)[C@H]1C(=O)O[C@H](c3ccccc3)[C@H](c3ccccc3)N1[C@@H]2c1ccc(OCCO)cc1 | -0.989 | 0.847 | -1.2 | -1.84 | -0.691 | -0.207 | 1.22 (inactive) | -0.621 | -0.968 | 0.531 (inactive)
COCCCNC(=O)[C@@]1(Cc2ccccc2)N=C(c2ccc(OCCCO)cc2)O[C@H]1c1ccccc1 | -0.736 | -0.493 | -0.104 | -1.03 | -0.856 | 0.00935 | 0.425 (inactive) | -1.11 | -0.314 | 1.57 (inactive)
COc1ccc([C@H]2OC[C@@H]3CC4(CC=CC4)C(=O)N32)cc1 | 0.262 | -0.238 | -0.0409 | -0.58 | 0.055 | -0.301 | 0.197 (inactive) | -0.54 | 0.17 | -0.312 (inactive)
COc1ccc(C(O)C2C=CC3C(=O)NC(=O)C3N2Nc2ccccn2)c2ccccc12 (stereo not given) | 0.606 | -1.17 | 0.384 | -0.178 | 0.384 | -1.11 | 0.296 (inactive) | -0.905 | -0.143 | -0.703 (inactive)
CCOC1=C2C(CN(S(=O)(=O)c3ccc(C)cc3)C2c2ccc(C)cc2)C2C(=O)N(c3ccccc3)C(=O)C2C1 (stereo not given) | -0.592 | -0.843 | 0.58 | 0.729 | 0.285 | 0.247 | 1.2 (inactive) | 1.1 | -1.37 | -0.376 (inactive)
COc1ccc(C(=O)Nc2ccc(CN3C(=O)[C@@]4(O[C@@H](CC(=O)N5CCC[C@H]5CO)[C@H]([Si](C)(C)c5ccc(OC)cc5)[C@H]4C)c4ccccc43)cc2)cc1 | 0.571 | 0.0638 | 0.269 | -2.5 | -3.93 | 3.78 | 0.926 (inactive) | -1.09 | -0.447 | 0.336 (inactive)
C=CC[C@@]1(C(=O)NCc2ccccc2)N=C(c2ccc(OCCCO)cc2)O[C@@H]1c1ccccc1N=[N+]=[N-] | -0.586 | 0.117 | 0.317 | -1.48 | -1.26 | -0.827 | 0.693 (inactive) | -1 | -0.85 | -0.307 (inactive)
COCCOC(=O)N1C(=O)[C@@]2(c3ccccc31)[C@H](c1ccccc1OCCO)N1[C@H](c3ccccc3)[C@H](c3ccccc3)OC(=O)[C@H]1[C@@H]2C(=O)Nc1nc2ccccc2s1 | -0.331 | 0.0264 | -0.271 | -1.39 | -1.54 | -1.51 | 1.79 (inactive) | -1.01 | -1.33 | -1.02 (inactive)
CC(CO)N1C(=O)[C@@H]2C3C(=O)OCCC/C=C\[C@H]3OC23C=CCN(c2ccc4ccccc4c2)C(=O)[C@@H]13 (stereo not given in full) | 0.149 | -0.0935 | 1.14 | 1.74 | 0.931 | 0.811 | -0.373 (inactive) | -0.713 | -0.832 | 0.315 (inactive)
COC(=O)[C@@]1(Cc2ccccc2)[C@H]2c3cc(C(=O)N4CCCC4)n(Cc4cccc5ccccc45)c3C[C@H]2CN1C(=O)c1ccccc1 | -0.692 | -0.57 | -0.824 | -1.42 | -3.92 | 1.04 | -2.12 (inactive) | -0.784 | -1.74 | -1.19 (inactive)
COc1ccc(COC2OC[C@]3(C)[C@H]4C5=C(CN3C(=O)OC(C)(C)C)[C@H](C)C(CO)C(CO)C5CC[C@@H]24)cc1 (stereo not given in full) | -0.963 | 0.627 | -0.0917 | 0.0355 | -1.17 | 1.24 | -0.685 (inactive) | 0.429 | 0.0993 | -1.34 (inactive)
CC(=O)NCCCC[C@@H]1NC(=O)[C@@H]2C[C@H](C(=O)NCCCCCCNC(=O)CS)[C@H](c3cccc(OCCO)c3)N2C1=O | 0.0596 | -0.834 | 0.282 | 0.211 | 0.132 | -0.387 | 0.0104 (inactive) | -0.811 | -0.333 | -0.435 (inactive)
COC(=O)[C@@]1(Cc2ccccc2)[C@H]2c3cc(C(=O)N4CCCC4)n(Cc4nc5ccccc5[nH]4)c3C[C@H]2CN1C(=O)c1ccccc1 | -0.579 | 0.887 | -0.537 | -2.39 | -2.19 | 1.73 | -0.807 (inactive) | -0.863 | -0.81 | -0.178 (inactive)
O=C1OCCC/C=C\[C@H]2OC34C=CCN(Cc5ccccc5)C(=O)[C@H]3N(CCCCCCO)C(=O)[C@@H]4C12 (stereo not given in full) | 2.3 | 0.0451 | 0.685 | 1.85 | 1.05 | 1.54 | 0.948 (inactive) | 0.44 | -1.11 | 1.28 (inactive)
CCCCN1CC=CC23O[C@@H]4/C=C\CCC(C)OC(=O)C4[C@H]2C(=O)N(CCCCCO)[C@@H]3C1=O (stereo not given in full) | -0.143 | 0.0763 | 0.478 | 1.52 | 0.096 | 0.241 | 0.9 (inactive) | 0.32 | -0.133 | 0.455 (inactive)
